Screens: PubChem, several laboratories
Rows were chosen to be rich in hits. Some 0.72% of all compounds tested hit in one or more screens of this group.
PolyA inh: polyadenylation inhibitors in yeast reporter cells, primary screen, luminescence, S. cerevisiae | activity score, % at 12 µM | S. cerevisiae SKY197-pL101 polyadenylation reporter, beta-gal luminescence; efflux-impaired pdr1/pdr3 knockout yeast; score 100 = 6 SD above DMSO | 0.02% of 300,000 active | AID 1875, 2009;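 active means lowest replicate activity score at least 50, where 100 means six control SD above control mean; inconclusive means lowest score under 50 but half or more replicates reach 50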;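 further: yeast exposed to compound for 9 h at 30 °C; higher score means more reporter readthrough which indicates perturbed polyadenylation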
PKA-R2B activ: activators of PKA-R2B holoenzyme, primary screen, biochemical, fluorescence polarization, Cy5-IP20, human | PKA-R2B holoenzyme dissociation; R2B truncated from residue 108, S112A mutant; 0% DMSO only, 100% 113 µM cGMP | activation, % at 11.4 µM | 0.079% of 340,000 active;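 active means activation above a cutoff set at the mean over all compounds plus 3 SD, cut at about 18% in these data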;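 further: higher means more holoenzyme dissociation and a rise in polarization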
Neddyl block: inhibitors of cullin neddylation, primary screen, biochemical, TR-FRET, uHTS, NAE and Ubc12; calls only at 25 µM; NEDD8-conjugating enzyme Ubc12 (Homo sapiens) + NEDD8-activating enzyme E1 regulatory …; AID 651699, 2012; 0.58% of 360,000 active; in the data active means inhibition above about 36%
Target sequence (P61081 whole entry, looked up): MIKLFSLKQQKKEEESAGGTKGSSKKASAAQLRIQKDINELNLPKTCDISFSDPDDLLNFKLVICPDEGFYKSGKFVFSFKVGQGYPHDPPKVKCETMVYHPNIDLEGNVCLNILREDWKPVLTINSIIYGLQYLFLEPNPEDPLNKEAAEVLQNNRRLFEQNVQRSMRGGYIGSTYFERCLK
Target sequence (Q13564 whole entry, looked up): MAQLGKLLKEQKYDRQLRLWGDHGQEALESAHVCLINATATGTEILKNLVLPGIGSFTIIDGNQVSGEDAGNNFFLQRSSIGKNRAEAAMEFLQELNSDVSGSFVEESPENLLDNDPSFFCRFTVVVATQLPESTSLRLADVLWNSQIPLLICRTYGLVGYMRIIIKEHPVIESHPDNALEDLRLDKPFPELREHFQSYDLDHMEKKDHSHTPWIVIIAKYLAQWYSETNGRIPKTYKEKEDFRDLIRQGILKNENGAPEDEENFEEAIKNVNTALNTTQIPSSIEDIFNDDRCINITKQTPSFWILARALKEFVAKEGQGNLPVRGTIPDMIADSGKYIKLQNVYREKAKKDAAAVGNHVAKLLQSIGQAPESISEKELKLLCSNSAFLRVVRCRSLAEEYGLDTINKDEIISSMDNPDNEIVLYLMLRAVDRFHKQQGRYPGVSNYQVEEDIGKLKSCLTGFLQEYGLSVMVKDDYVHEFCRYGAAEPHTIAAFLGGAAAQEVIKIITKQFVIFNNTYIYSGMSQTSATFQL
PKA-R1A act: activators of PKA-R1A holoenzyme, primary screen, biochemical, fluorescence polarization, Cy5-IP20, bovine R1A, mouse PKAc. cAMP-dependent protein kinase type I-alpha regulatory subunit (Bos taurus) + …. PKA-R1A dissociation; scaled: DMSO 0%, 113 µM cGMP 100%. activation, % at 11.4 µM. 0.083% of 340,000 active. AID 504707, 2011;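 active means percent activation above the mean of all tested compounds plus 3 SD, cut at about 19% in these data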;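 further: higher means more PKAc released from R1A so a rise in polarization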
Neddyl conf: blockade of NEDD8 conjugation to cullin – biochemical, TR-FRET, single concentration, confirmation. calls only at 25 µM. TR-FRET cullin neddylation biochemical assay. shares compounds with Neddyl block. 13% of 1,800 active. AID 652217, 2013; in the data active means inhibition above about 40%;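 further: neddylation substrate is the cullin 1 ring ligase complex with SKP2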
Active calls of the source: *; i = inactive; ? = inconclusive; / = no result given; + = active, no number.

SMILES | PolyA inh | PKA-R2B activ | Neddyl block | PKA-R1A act | Neddyl conf
CN(C)c1ccc(/C=N/NC(=O)Cn2nnc3ccccc32)cc1 | 17.0 | -4.5 | + | -6.8 | i
O=C(CCN1C(=O)C2CC=CCC2C1=O)OCC(=O)c1ccc(F)cc1 (stereo not given) | / | -5.8 | i | -5.2 | /
CS(=O)(=O)c1ccc(Cl)c(NC(=O)C2CCCCN2S(=O)(=O)c2ccccc2)c1 (stereo not given) | / | -0.8 | i | -3.5 | /
C=CCn1c(OCc2ccccc2)n[nH]c1=S | ? | 8.1 | i | -4.0 | /
O=c1[nH]c2ccc(S(=O)(=O)N3CCN(C4CCCCC4)CC3)cc2[nH]c1=O | -8.8 | -5.2 | + | -6.1 | /
CCN1CCN(c2ccc(N3CCN(C(=O)c4ccc(Br)o4)CC3)nn2)CC1 | 8.7 | -14.2 | + | 5.7 | /
COc1ccc2oc(=O)c(C(=O)NCc3ccc4c(c3)OCO4)cc2c1 | 5.2 | 3.2 | i | -0.3 | /
CCCCCC(=O)N/N=C/c1ccc(N(C)C)cc1 | 12.5 | -3.7 | + | -2.8 | /
CCOc1cc(C2NC(=O)c3ccccc3O2)ccc1OC (stereo not given) | 15.7 | -4.3 | + | 7.8 | i
COc1ccc(N2CCN(S(=O)(=O)c3ccc4c(c3)NC(=O)C(C)S4)CC2)cc1 (stereo not given) | 15.8 | -1.2 | i | 2.8 | /
C[C@H](NC(=O)c1nc[nH]c1C(=O)N1CCNCC1)C(=O)OC(C)(C)C | -6.6 | -6.6 | i | -6.4 | /
COc1ccc(S(=O)(=O)N2c3cc(Cl)ccc3Oc3nc4ccccc4nc32)cc1 | -12.3 | -4.0 | i | -12.6 | /
COc1cccc(/C=C/C(=O)NCc2cn3cc(Cl)ccc3n2)c1OC | 10.4 | -1.6 | + | -3.8 | i
Cc1ccc(/C=C/C(=O)OCC(=O)Nc2ccccc2Sc2ccccc2)cc1 | 11.2 | -12.8 | i | -3.4 | /
C=CCNC(=O)c1onc(CSc2ccccc2)c1C(=O)NCC=C | -15.0 | 3.9 | i | -1.4 | /
O=C(CN1CCN(S(=O)(=O)/C=C/c2ccccc2)CC1)NCC(F)(F)F | 7.2 | -4.5 | i | 1.9 | /
CCNc1oc(/C=C/c2ccc(OCC)cc2)nc1C#N | -8.6 | -11.7 | + | -1.4 | /
NC(=O)c1cc2ccc(O)cc2oc1=Nc1ccccc1 | -33.5 | 0.3 | + | -10.4 | i
COc1cc(/C=C/C(=O)OCC(=O)N2CCN(S(=O)(=O)c3ccc(C)cc3C)CC2)ccc1O | 9.9 | -2.4 | + | -9.8 | i
O=C(O)c1ccc(S(=O)(=O)NCC2CCCCC2)cc1 | 1.3 | -7.2 | i | -0.2 | /
Nc1nc2c(c(=O)[nH]1)CN(Cc1ccccc1)CC2 | 19.5 | -7.7 | + | -5.5 | i
CC1OC23CCCCC2C(C#N)(C(=N)O3)C1(C#N)C#N (stereo not given) | 19.2 | -7.0 | i | -10.8 | /
CN1C[C@@H]2[C@@H]3C(=O)N(Cc4ccccc4)C(=O)[C@@H]3[C@](Cc3ccccc3)(C1=O)N2C(=O)c1ccc(C(C)(C)C)cc1 | / | -9.2 | i | -7.0 | /
COc1cccc(/C=C/C(=O)OCC(=O)c2ccc[nH]2)c1 | / | 1.1 | + | -5.2 | i
CCN(C(=O)CN1C(=O)NC(c2ccccc2)(c2ccc(C)c(C)c2)C1=O)C1CCCCC1 (stereo not given) | / | -9.8 | i | -2.6 | /
SMILES | PolyA inh | PKA-R2B activ | Neddyl block | PKA-R1A act | Neddyl conf
Cc1ccc(NC(=O)NC(=O)N(C(C)C)S(C)(=O)=O)nc1 | / | -0.2 | + | -17.5 | /
CCOc1ccc(C(=O)N/N=C/c2ccc(-c3ccc(S(=O)(=O)Nc4ncccn4)cc3)o2)cc1 | -8.5 | -15.3 | + | 12.1 | +
CCOC(=O)N1CCN(CC(O)c2ccc3cc[nH]c3c2)CC1 (stereo not given) | -10.3 | -5.3 | i | -12.8 | /
Nc1c(C(=O)N/N=C/c2cccnc2)oc2nc(-c3ccccc3)cc(-c3ccco3)c12 | -6.5 | / | + | / | i
CCOC(=O)C1(C)CCN1C(=O)c1cc(-c2ccc(Cl)cc2)oc1C (stereo not given) | / | / | i | / | /
COCCNC(=O)C1CC(c2ccc(C(F)(F)F)cc2)=NO1 (stereo not given) | 26.3 | 5.3 | i | -0.7 | /
O=C(O)CCc1ccc(-c2ccc(F)cc2)n1CC1CCCO1 (stereo not given) | 5.6 | 3.8 | i | -14.2 | /
COC(=O)C1CCN(S(=O)(=O)CCNC(=O)c2ccc(F)cc2)CC1 | 12.6 | 2.7 | i | 7.6 | /
CCS(=O)(=O)Nc1ccc(C2=NN(S(=O)(=O)CC)C(c3cccs3)C2)cc1 (stereo not given) | 7.3 | 8.3 | + | -11.0 | i
O=C(c1ccc(-n2ccnc2)cc1)N1CCCC(CO)(Cc2cccc(Cl)c2)C1 (stereo not given) | 20.5 | -1.6 | i | 1.4 | /
CC(C)Cn1cc(C(=O)NCc2cccs2)c2c3ccccc3n(C)c2c1=O | -5.5 | -10.7 | + | 1.5 | i
C[C@H](O)C(=O)C1=Nc2c(nc(N)[nH]c2=O)NC1 | / | -6.3 | + | 5.2 | i
NC(=O)C1CCN(C(=O)c2ccc(NS(=O)(=O)c3ccc(F)c(F)c3)cc2)CC1 | / | 10.6 | i | -4.9 | /
CC(C)n1ncc2c(C(=O)NCCc3ccc(F)cc3)cc(C3CC3)nc21 | / | -15.5 | + | -7.2 | /
O=C(CCCc1c[nH]c2ccccc12)N1CCN(c2ccc(N3CCOCC3)nn2)CC1 | -3.8 | -3.4 | + | -10.6 | +
CC(=O)Oc1ccc(/C=N/NC2=NS(=O)(=O)c3ccccc32)cc1 | -7.1 | 0.9 | i | 4.5 | /
COc1ccc2nc(COC(=O)c3ccco3)c(C(C)=O)[n+]([O-])c2c1 | 14.8 | -12.5 | i | -10.7 | /
O=C(OCC(=O)N1CCC(c2ccccc2)=N1)c1ccc(Cl)s1 | / | -2.9 | i | -0.7 | /
O=C1CC2(CCCCCC2)Oc2ccc(Cl)cc21 | 7.1 | -9.2 | i | 0.6 | /
CCOc1cc(/C=N/NC(=O)c2cc(C)n(-c3ccc(F)cc3)c2C)ccc1O | -10.9 | -5.0 | + | -1.6 | i
Cc1cc(C=O)c(C)c2c1[nH]c1ccccc12 | / | -6.0 | + | 3.5 | i
O=C(CN1c2cccc3cccc(c23)S1(=O)=O)N1CCOCC1 | 1.3 | -5.9 | + | 8.6 | /
COc1ccc2nc(CC(C)(C)CC(=O)O)c[n+]([O-])c2c1 | 2.6 | -10.2 | + | -1.1 | /
CC(NS(=O)(=O)CCNC(=O)c1ccccc1)c1ccccc1 (stereo not given) | -2.0 | -0.4 | i | 0.5 | /
Cc1ccc(N(C(=O)CNC(=O)c2cccs2)C(C(=O)NC2CCCC2)c2ccncc2)cc1 (stereo not given) | 22.5 | 4.2 | i | -5.0 | /
Cc1nn(C)c2nc(-c3cccs3)cc(C(F)(F)F)c12 | 1.9 | -9.2 | + | -0.9 | i
CCN(CC)c1ccc(C(=O)N/N=C/c2ccc(OC)cc2OC)cc1 | 16.3 | -7.6 | + | -1.2 | i
Cc1ccc(CNC(=O)c2cc(C3CC3)nc3c2cnn3C(C)C)cc1 | / | 7.6 | + | 0.2 | i
CCc1ccc2c(c1)C(=O)C[C@]1(CCC[C@H](C)C1)O2 | -13.9 | -0.4 | + | 0.9 | i
